In PubChem BioAssay:
Active and inactive are the calls of the source. Unless noted, the rule behind the calls is not given here.

What was measured:
[1] = test system: XIP peptide (Xip251-270) binding; assay: small-molecule binders of XIP peptide, primary screen, biochemical, small-molecule microarray, fluorescence 635/667 nm, 0.1 µg/mL protein (AID 1182); conditions: fluorescent protein binding, 635 nm, higher = more signal, called active from +8 up or from −8 down
[2] = test system: XIP peptide (Xip251-270); assay: small-molecule binders of XIP peptide, primary screen, biochemical, small-molecule microarray, fluorescence 635/667 nm, 0.5 µg/mL protein (AID 1183); conditions: small-molecule microarray binding, fluorescence 635 nm; higher = more signal
[3] = Plasmodium falciparum growth inhibition, primary screen, strain 3D7, DAPI fluorescence, 100 nL (AID 1184);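 note: parasites grown inside human red blood cells in medium with human serum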; conditions: P. falciparum 3D7 growth, 3 d, higher = more signal
[4] = molecular target: Homeobox protein Hox-A13 (Mus musculus) (UniProt Q62424); assay: inhibitors of HoxA13-DNA binding, primary screen, biochemical, fluorescence polarization, labeled oligonucleotide (AID 1185); conditions: 15 min, higher = more signal, called active from +8 up or from −8 down
[5] = inhibitors of hydroxyurea-induced Chk1 phosphorylation, primary screen, imaging, HeLa, phospho-Chk1 antibody, percent positive cells (AID 1186); conditions: hydroxyurea-induced phospho-Chk1 immunofluorescence imaging, higher = more signal
[6] = inhibitors of hydroxyurea-induced Chk1 phosphorylation, primary screen, imaging, HeLa, phospho-Chk1 nuclear intensity (AID 1187); conditions: hydroxyurea-induced phospho-Chk1 immunofluorescence imaging, higher = more signal

Sequence of Homeobox protein Hox-A13 (Mus musculus) (Q62424 whole entry, looked up): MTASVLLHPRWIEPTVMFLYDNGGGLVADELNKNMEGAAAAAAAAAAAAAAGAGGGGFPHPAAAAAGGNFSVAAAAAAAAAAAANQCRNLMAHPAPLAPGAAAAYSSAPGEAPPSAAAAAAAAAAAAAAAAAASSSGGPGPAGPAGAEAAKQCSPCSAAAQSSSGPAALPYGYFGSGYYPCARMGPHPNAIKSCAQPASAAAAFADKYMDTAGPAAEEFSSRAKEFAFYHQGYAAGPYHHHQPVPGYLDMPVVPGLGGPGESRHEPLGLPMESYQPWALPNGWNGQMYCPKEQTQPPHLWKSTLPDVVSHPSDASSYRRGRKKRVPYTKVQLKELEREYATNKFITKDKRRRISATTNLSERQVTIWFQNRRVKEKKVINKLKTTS

SMILES | composite z-score [1] | composite z-score [2] | z-score [3] | z-score [4] | z-score [5] | z-score [6]
CCOC(=O)C1=CCC(c2ccc([N+](=O)[O-])cc2)N(S(=O)(=O)c2ccc(C)cc2)C1 (stereo not given) | -0.15 (inactive) | 0.27 | -1.3 | -1.24 (inactive) | -0.021 (inactive) | 0.144 (inactive)
CCOC(=O)C[C@H]1[C@H](OC(=O)c2ccc(-c3ccccc3)cc2)[C@@H](NC(=O)c2ccc(-c3ccccc3)cc2)c2cc(OCCCO)ccc2N1C(=O)Cc1ccc(OC)cc1 | -0.548 (inactive) | -0.057 | 0.555 | -1.54 (inactive) | -0.0323 (inactive) | 0.107 (inactive)
CC(C)N1C(=O)[C@@]2(c3ccc([N+](=O)[O-])cc3)CC(=O)N(CC34CC5CC(CC(C5)C3)C4)[C@@H]2c2ccc(CO)cc21 | -0.43 (inactive) | 0.52 | 0.115 | -0.734 (inactive) | 0.18 (inactive) | -0.0138 (inactive)
CCCCCN1CC=CC23O[C@@H]4/C=C\CCCOC(=O)C4[C@H]2C(=O)N(CCCCCCO)[C@@H]3C1=O (stereo not given in full) | 0.403 (inactive) | -0.0516 | -1.13 | -5.27 (inactive) | -0.792 (inactive) | -0.702 (inactive)
O=C(NCc1ccccc1)[C@]1(CCS(=O)(=O)c2ccccc2)N=C(c2ccc(OCCCO)cc2)O[C@@H]1c1ccccc1 | 0.605 (inactive) | 0.678 | -2.18 | -1.13 (inactive) | -0.362 (inactive) | -0.255 (inactive)
COCCCNC(=O)[C@@]1(C)c2ccccc2C(=O)N(Cc2cc(C(F)(F)F)cc(C(F)(F)F)c2)[C@H]1c1ccc(CO)cc1 | 0.707 (inactive) | 0.875 | -0.577 | -3.6 (inactive) | -0.385 (inactive) | 0.0021 (inactive)
CC(=O)NCCCC[C@@H]1NC(=O)[C@H]2C[C@@H](C(=O)NCCCCCC[N+](C)(C)C)[C@@H](c3cccc(OCCO)c3)N2C1=O | 1.87 (inactive) | 0.893 | -1.26 | -4.59 (inactive) | -0.372 (inactive) | -0.255 (inactive)
[N-]=[N+]=NCc1ccccc1C[C@]1(C(=O)O)N=C(c2ccc(OCCCO)cc2)O[C@H]1c1ccccc1CN=[N+]=[N-] | 0.218 (inactive) | 0.746 | -0.507 | -4.69 (inactive) | -0.0136 (inactive) | 0.306 (inactive)
O=C(OCCF)C1=CCC(c2cccc(Cl)c2)O1 (stereo not given) | -0.131 (inactive) | 0.0075 | 0.65 | -0.701 (inactive) | 0.0006 (inactive) | 0.215 (inactive)
CCCCC=C[C@@H](NC(=O)c1cccs1)c1ccccc1 | -0.0837 (inactive) | -0.513 | -0.414 | -3.05 (inactive) | -0.483 (inactive) | -0.695 (inactive)
Cc1ccccc1C(O)C1C=CC2C(=O)N(C)C(=O)C2N1N1CCCCC1 (stereo not given) | 0.547 (inactive) | 0.576 | 0.737 | -6.67 (inactive) | 0.193 (inactive) | -0.0403 (inactive)
COCCOC(=O)N1C(=O)[C@@]2(c3cc(C#CCNC(N)=O)ccc31)[C@H](c1ccccc1OCCO)N1[C@H](c3ccccc3)[C@H](c3ccccc3)OC(=O)[C@H]1[C@@H]2C(N)=O | -0.0949 (inactive) | 0.467 | -0.585 | -2.6 (inactive) | 0.0842 (inactive) | -0.266 (inactive)
COCCOC(=O)N1C(=O)[C@@]2(c3ccccc31)[C@H](C(=O)Nc1nc3ccccc3s1)[C@H]1C(=O)O[C@H](c3ccccc3)[C@H](c3ccccc3)N1[C@@H]2c1ccc(OCCO)cc1 | 0.886 (inactive) | 0.805 | -1.13 | 0.34 (inactive) | -0.178 (inactive) | -0.249 (inactive)
Cc1c(NC(=O)CC#N)c(=O)n(-c2ccccc2)n1C | 0.248 (inactive) | 0.0029 | -0.0049 | -0.631 (inactive) | 0.123 (inactive) | 0.239 (inactive)
O=C1C[C@]2(c3ccc([N+](=O)[O-])cc3)C(=O)N(CC(F)(F)F)c3cc(CO)ccc3[C@H]2N1CC12CC3CC(CC(C3)C1)C2 | 0.2 (inactive) | 0.822 | 0.0278 | 0.2 (inactive) | -0.151 (inactive) | -0.382 (inactive)
CCOC(=O)C[C@H]1[C@H](OC(=O)c2ccccc2-c2ccccc2)[C@@H](NC(=O)c2ccc3ccccc3c2)c2cc(OCCCO)ccc2N1C(=O)c1ccc2ccccc2n1 | 0.157 (inactive) | 0.171 | -0.34 | -2.08 (inactive) | 0.308 (inactive) | -0.334 (inactive)
CS(=O)(=O)CCOC(=O)C1=CC(CCCO)=CC(c2cccs2)N(Cc2cc3c(cc2Br)OCO3)C=C1C(=O)OCCS(C)(=O)=O (stereo not given) | 0.555 (inactive) | 0.634 | -3.01 | -2.91 (inactive) | -0.169 (inactive) | 0.132 (inactive)
O=C1C[C@@](C(=O)NC2CC2)(c2ccc([N+](=O)[O-])cc2)[C@@H](c2ccc(CO)cc2)N1CC12CC3CC(CC(C3)C1)C2 | -0.181 (inactive) | 0.611 | -0.909 | -5.08 (inactive) | -0.635 (inactive) | -0.617 (inactive)

SMILES | composite z-score [1] | composite z-score [2] | z-score [3] | z-score [4] | z-score [5] | z-score [6]
Cc1cc(C)c(C(O)C2C=CC3C(=O)N(c4ccccc4)C(=O)C3N2Nc2ccc(C#N)cc2)c(C)c1 (stereo not given) | 1.69 (inactive) | 0.432 | -0.558 | 0.783 (inactive) | 0.0661 (inactive) | 0.0947 (inactive)
O=c1cccc(CCc2ccccc2)o1 | 0.223 (inactive) | 0.903 | 2.16 | -3.17 (inactive) | 0.576 (inactive) | 0.158 (inactive)
CN1CCC(CCCO)=CC1c1ccc(CN2CCCC2)cc1 (stereo not given) | 0.426 (inactive) | 0.506 | -1.18 | -2.07 (inactive) | 0.56 (inactive) | 0.903 (inactive)
C=C(CCCC)/C(=C/C[C@H](OC(C)=O)c1ccc(CO)o1)c1cnc2ccccc2c1 | 0.0563 (inactive) | 0.515 | -0.867 | -5.74 (inactive) | 0.0298 (inactive) | -0.0373 (inactive)
COc1cc2c(cc1OC)CN(C(=O)[C@@H]1[C@H]3C(=O)O[C@H](c4ccccc4)[C@H](c4ccccc4)N3[C@H](c3ccccc3OCCO)[C@@]13C(=O)Nc1ccc(C#CCNC(N)=O)cc13)CC2 | 0.12 (inactive) | 0.811 | -2.17 | 2.09 (inactive) | -0.229 (inactive) | -0.232 (inactive)
CC1=C2[C@@H](CCc3ccccc3)OB(O)C[C@@H]2n2c(=O)n(-c3ccccc3)c(=O)n2C1 | -0.105 (inactive) | 0.777 | 1.65 | -5.44 (inactive) | -0.0397 (inactive) | 0.208 (inactive)
O=C1N(CCS(=O)(=O)c2ccccc2)c2ccccc2C[C@@]12COC(c1ccc(OCCCO)cc1)=N2 | 2.06 (inactive) | 0.861 | -1.39 | -4.69 (inactive) | -0.0621 (inactive) | -0.223 (inactive)
C=CC(=C)C1=CCO[C@@H]1[C@H]1CCCN1S(=O)(=O)c1ccccc1[N+](=O)[O-] | 0.162 (inactive) | 0.281 | -1.51 | -2.41 (inactive) | -0.0283 (inactive) | 0.0588 (inactive)
CCOC(=O)C[C@H]1[C@H](OC(=O)Cc2ccc3c(c2)OCO3)[C@@H](NC(=O)c2ccc(-c3ccccc3)cc2)c2cc(OCCCO)ccc2N1C(=O)c1ccccc1 | -0.238 (inactive) | 0.729 | -1.77 | -1.88 (inactive) | -0.467 (inactive) | -0.214 (inactive)
C=CCN1C(=O)[C@]2(O[C@H](CCO)[C@@H]([Si](C)(C)c3ccc(OC)cc3)[C@@H]2C)c2cc(NC(=O)[C@H](C)O)ccc21 | 1.46 (inactive) | 0.822 | -2.74 | -5.5 (inactive) | 1.42 (inactive) | 0.436 (inactive)
[N-]=[N+]=NCc1ccccc1[C@H]1OC(c2ccc(OCCCO)cc2)=N[C@@]1(CCS(=O)(=O)c1ccccc1)C(=O)N1CCOCC1 | 1.53 (inactive) | 0.768 | -2.22 | -3.2 (inactive) | -0.0312 (inactive) | 0.246 (inactive)
C=CCC(OC(C)=O)[C@@H]1[C@@H](N(Cc2cccc3ccccc23)C(=O)c2cccc3ccccc23)c2cc(OCCCO)ccc2N1C(=O)c1ccc2ccccc2n1 (stereo not given in full) | 0.376 (inactive) | 0.343 | -1.29 | -2.11 (inactive) | 0.316 (inactive) | 0.545 (inactive)
COCCOC(=O)N1C(=O)[C@@]2(c3cc(C#CCC(C(=O)OC)C(=O)OC)ccc31)[C@H](C(=O)N1CCCCCCC1)[C@H]1C(=O)O[C@H](c3ccccc3)[C@H](c3ccccc3)N1[C@@H]2c1ccc(OCCO)cc1 | 0.968 (inactive) | 0.746 | -1.79 | -15.8 (active) | -0.479 (inactive) | -0.719 (inactive)
[N-]=[N+]=Nc1ccccc1[C@@H]1OC(c2ccc(OCCCO)cc2)=N[C@]1(CCS(=O)(=O)c1ccccc1)C(=O)N1CCOCC1 | 1.12 (inactive) | 0.731 | -2.09 | -1.96 (inactive) | 0.0445 (inactive) | 0.143 (inactive)
COc1cc(CO)ccc1OC(C)=O | -0.152 (inactive) | 0.383 | 0.186 | 0.472 (inactive) | -0.111 (inactive) | 0.0389 (inactive)
COc1ccc(CCNC(=O)[C@@]2(c3ccc([N+](=O)[O-])cc3)CC(=O)N(CC34CC5CC(CC(C5)C3)C4)[C@@H]2c2ccc(CO)cc2)cc1 | 0.349 (inactive) | 0.735 | -1.79 | -2.31 (inactive) | -0.42 (inactive) | -0.458 (inactive)
CO[C@H]1O[C@H](CO)[C@@H](OC(=O)Nc2ccc3c(c2)OCO3)[C@H](OC(=O)Nc2ccccc2)[C@H]1OC(=O)Nc1ccccc1 | 0.981 (inactive) | 0.831 | -2.49 | -4.76 (inactive) | -0.328 (inactive) | -0.439 (inactive)
